Source: PubChem BioAssay
A number with no mark means an inactive call.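 How the source made its calls: active means at least 20% inhibition of 6-phosphogluconate dehydrogenase activity; inactive means the rest.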 Where a SMILES comes first, the peptide text is derived from it. [ ]: non-standard residue; d: D form. The star is where a group is joined. NHCH2CH2OH = OCCN*; For = O=C*

The compounds below were run against 6-phosphogluconate dehydrogenase, decarboxylating (Homo sapiens) (UniProt P52209) (assay: inhibition of human phosphogluconate dehydrogenase – biochemical, recombinant enzyme, NADPH absorbance, primary screen (AID 1159550)). Conditions: recombinant 6PGD, NADPH absorbance 341 nm; at 10 µM; hits give high values.
6-phosphogluconate dehydrogenase, decarboxylating (Homo sapiens), sequence (P52209 whole entry, looked up): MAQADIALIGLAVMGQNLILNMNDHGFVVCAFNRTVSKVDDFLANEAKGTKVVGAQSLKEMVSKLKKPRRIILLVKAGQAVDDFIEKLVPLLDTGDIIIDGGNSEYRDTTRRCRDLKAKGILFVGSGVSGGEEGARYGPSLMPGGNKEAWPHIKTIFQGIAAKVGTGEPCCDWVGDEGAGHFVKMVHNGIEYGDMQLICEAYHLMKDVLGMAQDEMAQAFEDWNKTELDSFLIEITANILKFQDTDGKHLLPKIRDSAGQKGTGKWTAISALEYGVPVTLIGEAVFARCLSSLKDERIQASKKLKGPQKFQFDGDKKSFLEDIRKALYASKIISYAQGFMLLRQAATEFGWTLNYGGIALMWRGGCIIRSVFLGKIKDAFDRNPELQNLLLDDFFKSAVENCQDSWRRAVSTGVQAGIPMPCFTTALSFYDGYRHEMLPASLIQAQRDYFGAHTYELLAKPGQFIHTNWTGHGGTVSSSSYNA

| Compound | inhibition [%] |
| --- | --- |
| CC(=O)Oc1ccc2c(c1)CCC1C2CCC2(C)C(OC(C)=O)CCC12 (stereo not given) | 3.64 |
| C[C@@H]1CC[C@@]2(OC1)O[C@H]1C[C@H]3[C@@H]4CC=C5C[C@@H](O)CC[C@]5(C)[C@H]4CC[C@]3(C)[C@H]1[C@@H]2C | 10.6 |
| C[C@H](C[C@@H](O)[C@@H]1OC1(C)C)[C@@H]1CC[C@]2(C)C3=CC[C@H]4C(C)(C)C(=O)CC[C@]4(C)[C@H]3CC[C@@]12C | -0.309 |
| O=C(O[C@@H]1Cc2c(O)cc(O)cc2O[C@@H]1c1cc(O)c(=O)c2c(O)c(O)cc([C@H]3Oc4cc(O)cc(O)c4C[C@H]3O)c2c1)c1cc(O)c(O)c(O)c1 | 8.68 |
| CC1(C)CCC2(C(=O)O)CCC3(C)C(=CCC4C5(C)CCC(O)C(C)(C)C5CCC43C)C2C1 (stereo not given) | 0.817 |
| CC(=O)Oc1ccc(-c2cc(=O)c3c(OC(C)=O)cc(OC(C)=O)cc3o2)cc1 | -7.11 |
| CC(C)c1ccc2c(c1)CC[C@@]1(C)[C@](C)(C(N)=O)CCC[C@]21C | 18 |
| COC(=O)C[C@H]1C(C)(C)C(=O)[C@@H]2CC3C4=CC(=O)O[C@@H](c5ccoc5)[C@]4(C)CC[C@@H]3[C@@]1(C)C2=O (stereo not given in full) | 12.7 |
| COc1ccc(-c2cc(=O)c3ccc(OC)cc3o2)cc1 | -4.22 |
| C[C@H](CCC(=O)O)[C@H]1CC[C@H]2[C@@H]3C=C[C@@H]4C[C@H](O)CC[C@]4(C)[C@H]3CC[C@]12C | 3.87 |
| COC(=O)C1OC(=O)C2OC23C1(C)CCC1C2(C)CCC(=O)C(C)(C)C2CC(OC(C)=O)C13C (stereo not given) | -6.02 |
| COc1cc2c(cc1OC)[C@@H]1C(=O)c3c(O)cc4c(c3O[C@@H]1CO2)C=CC(C)(C)O4 | 12.7 |
| CC(C)C[C@@H](NC(=O)[C@H](C)NC(=O)CNC(=O)[C@@H](NC=O)C(C)C)C(=O)N[C@@H](C)C(=O)N[C@@H](C(=O)N[C@H](C(=O)N[C@H](C(=O)N[C@@H](Cc1c[nH]c2ccccc12)C(=O)N[C@H](CC(C)C)C(=O)N[C@@H](Cc1c[nH]c2ccccc12)C(=O)N[C@H](CC(C)C)C(=O)N[C@@H](Cc1c[nH]c2ccccc12)C(=O)N[C@H](CC(C)C)C(=O)N[C@@H](Cc1c[nH]c2ccccc12)C(=O)NCCO)C(C)C)C(C)C)C(C)C (For-VGA[dL]A[dV]VVW[dL]W[dL]W[dL]W-NHCH2CH2OH) | 10.9 |
| CC(=O)O[C@@H]1C[C@H]2C(C)(C)C(=O)[C@@H]3O[C@@H]3[C@]2(C)[C@H]2CC[C@@]3(C)[C@H](c4ccoc4)OC(=O)[C@H]4O[C@]43[C@@]21C | -3.37 |
| CC[C@@H](CC[C@@H](C)[C@H]1CC[C@H]2[C@@H]3CC=C4C[C@@H](O)CC[C@]4(C)[C@H]3CC[C@]12C)C(C)C | 10.4 |
| O=C(O[C@@H]1Cc2c(O)cc(O)cc2O[C@@H]1c1cc(O)c(O)c(O)c1-c1c([C@H]2Oc3cc(O)cc(O)c3C[C@H]2O)cc(O)c(O)c1O)c1cc(O)c(O)c(O)c1 | 1.5 |
| Cc1cc(=O)c2c(O)c(C)c(O)cc2o1 | 15 |
| CC12CCC3c4ccc(O)cc4CCC3C1CCC2OC(=O)CCC1CCCC1 (stereo not given) | -3.96 |
| CC(C)CCC[C@@H](C)[C@H]1CC[C@H]2[C@@H]3CC[C@H]4CCCC[C@]4(C)[C@H]3CC[C@]12C | 11.6 |
| CC(=O)OC1CCC2(C)C(CC(OC(C)=O)C3(C)C2CCC2(C)C(c4ccoc4)OC(=O)C4OC423)C1(C)C (stereo not given) | -7.87 |
| CC(C)CC(NC(=O)C1CCCN1C(=O)C(N)C(C)C)C(=O)O (stereo not given) | 14 |
| CC[C@@H](CC[C@@H](C)[C@H]1CC[C@H]2[C@@H]3CC[C@H]4C[C@@H](O)CC[C@]4(C)[C@H]3CC[C@]12C)C(C)C | -13.2 |
| C[C@]12CC[C@@H](O)C[C@H]1CC[C@@H]1[C@@H]2C(=O)C[C@@]2(C)[C@H]1CC[C@]2(O)C(=O)CO | -17 |
| CC(=O)OCC(=O)[C@@]1(O)CC[C@H]2[C@@H]3CC[C@@H]4C[C@H](O)CC[C@]4(C)[C@H]3C(=O)C[C@@]21C | -7.21 |
| COc1cc(OC)c2oc(-c3ccc(OC)c(OC)c3)c(O)c(=O)c2c1 | -1.17 |
